Bioassay records as filed in PubChem.
Most compounds without a hit are left out; they make up all but 4.8% or so of the library.
SMARCA2 activ = activators of SMARCA2 function | activation, % at 9.1 µM | MG213 cells, MMTV-luciferase reporter, dexamethasone, overnight | 370,000 tested, 1% active; in the data active = activation above about 7.8%;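 also: 0% = vehicle wells and 100% = reference activator wells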
ssDAF-12 act = activates DAF-12 receptor from parasite S. stercoralis; HEK293 ssDAF-12/GRIP1 lit1-tk-luc reporter, luminescence; % of 3 µM dafachronic acid response; activation, % at 6.8 µM; 370,000 tested, 1% active; AID 652126;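 active = activation above the mean over all tested compounds plus 3 SD, cut at about 0.9% in these data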;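 also: 0% = DMSO-only wells and 100% = 3 µM delta7-dafachronic acid wells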
DAX1 inh-1 = DAX1 (NR0B1) inhibition, primary screen | HEK293T StAR-luciferase reporter, SF-1/DAX-1 repression relief | 370,000 tested, 1.1% active | inhibition, % at 6.8 µM;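 active = inhibition above the mean over all tested compounds plus 3 SD, cut at about 3.6% in these data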;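 also: 0% = DAX-1 cells with DMSO and 100% = cells lacking DAX-1 with DMSO; higher inhibition means more luminescence from relief of DAX-1 repression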
DAX1 inh-2 = inhibits human nuclear receptor DAX1 | HEK293 Gal4-DAX1 luciferase reporter, luminescence | inhibition, % at 6.75 µM | 340,000 tested, 0.99% active | AID 504766;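 active = inhibition above the mean over all tested compounds plus 3 SD, cut at about 4.2% in these data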;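 also: 0% = DAX1-transfected cells with DMSO and 100% = empty-vector control cells with DMSO; inhibition shows as a rise in luminescence from relieved DAX1 repression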
Target sequence (P51843 207-470 limits assumed): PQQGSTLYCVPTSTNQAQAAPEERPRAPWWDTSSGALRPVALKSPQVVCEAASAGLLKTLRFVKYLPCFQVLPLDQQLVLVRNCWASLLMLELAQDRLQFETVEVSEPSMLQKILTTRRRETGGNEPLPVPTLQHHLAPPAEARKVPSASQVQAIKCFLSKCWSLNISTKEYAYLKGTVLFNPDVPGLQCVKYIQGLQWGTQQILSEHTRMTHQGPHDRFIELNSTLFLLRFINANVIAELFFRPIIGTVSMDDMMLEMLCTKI
hgDAF12 agonist = agonists of H. glycines DAF-12 nuclear receptor; HEK293 GAL4-hgDAF12 UAS-luciferase reporter, agonist luminescence; normalized to butyrate control; activation, % at 6.8 µM; 370,000 tested, 1.8% active; AID 687014;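 active = activation above a cutoff set at the mean of all screened compounds plus 3 SD, cut at about 10% in these data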;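 also: 0% = DMSO wells and 100% = sodium butyrate wells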
hcDAF-12 act = activators of H. contortus DAF-12 nuclear receptor | activation, % at 6.8 µM | AID 652067 | HEK293 hcDAF-12 lit1-tk-luc reporter, luminescence; 0% DMSO, 100% Δ7-dafachronic acid | 370,000 tested, 1.4% active;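 active = activation above the mean of all tested compounds plus 3 SD, cut at about 5.5% in these data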;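 also: 100% = response to 3 µM Δ7-dafachronic acid high control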
Active calls of the source: *.

SMILES	SMARCA2 activ	ssDAF-12 act	DAX1 inh-1	DAX1 inh-2	hgDAF12 agonist	hcDAF-12 act
CC1(C)C2CC[C@]3(C)C(CC=C4[C@@H]5C[C@@](C)(CO)[C@@H](O)C[C@]56C[C@@H](OC6=O)[C@]43C)[C@@]2(C)CC[C@@H]1O (some centres undefined)	1	-2	0	5.5*	1	-1
COCc1cc(C)nc(SCc2ccc([N+](=O)[O-])cc2)c1C#N	3	-1	0	4.6*	-3	-2
O=C(NCc1cccc(C(F)(F)F)c1)C1CCCN(c2ncccn2)C1 (centres undefined)	-2	-2	-1	1	-1	-1
CCCc1cc(C(=O)NNC(=S)Nc2cccc(C)c2)cs1	1	0	2	0	11*	0
Cc1cc(-c2n[nH]c(=S)n2/N=C/c2cccc([N+](=O)[O-])c2)n[nH]1	0	0	0	4	-1	2
Nc1nc(N)c2cc([N+](=O)[O-])ccc2n1	-2	0	0	1	4	3
O=C(/C=C\c1ccco1)c1ccc(NC(=O)c2ccco2)cc1	7	-1	1	0	11*	1
